In PubChem BioAssay:

What follows are compounds tested on Human papillomavirus type 1a E7 protein (residues 1-88) (assay: HPV1a E7 small-molecule binders, primary screen, biochemical, small-molecule microarray, residues 1-88, 635 nm (AID 1129)). Settings: small-molecule microarray binding, fluorescence 635 nm; higher = more signal.
`NCCCCCNC(=O)[C@@H]1C[C@@H]2C(=O)N3CCC[C@H]3C(=O)N2[C@@H]1c1cccc(OCCO)c1` was tested, and the composite z-score was 0.689. In the case of `C=CC[C@]1(C(=O)NCc2ccccc2)N=C(c2ccc(OCCCO)cc2)O[C@H]1c1ccccc1`, the composite z-score is reported as 1.22. Work on `COCCOC(=O)N1C(=O)[C@@]2(c3cc(C#CCNC(N)=O)ccc31)[C@H](c1ccc(O)cc1)N1[C@H](c3ccccc3)[C@H](c3ccccc3)OC(=O)[C@H]1[C@@H]2C(=O)N1CCCCCCC1` yielded a composite z-score of 0.857. Compound `O=C1[C@H]2[C@H]3[C@H](O)[C@H](O)CC(=NO[C@@H]4O[C@H](CO)[C@@H](O)[C@H](O)[C@H]4O)[C@@H]3CC[C@H]2C(=O)N1Cc1ccc2c(c1)OCO2` has a composite z-score of 0.782. For `O=C1[C@H]2[C@H]3[C@H](O)[C@H](O)CC(=NOCc4ccccc4)[C@@H]3CC[C@H]2C(=O)N1C1CCCCC1`, the composite z-score was -0.0419. In the case of `O=C1[C@H]2[C@H]3[C@H](O)[C@H](O)CC(=NO[C@@H]4O[C@H](CO)[C@@H](O)[C@H](O)[C@H]4O)[C@H]3CC[C@H]2C(=O)N1Cc1ccc2c(c1)OCO2`, the composite z-score is reported as -0.186. `O=C(NN=C1C[C@@H](O)[C@@H](O)[C@@H]2[C@@H]3C(=O)N(c4cccc(Oc5ccccc5)c4)C(=O)[C@@H]3CC[C@H]12)OCc1ccccc1` gave a composite z-score of 0.116. `CC(C)CON=C1C[C@@H](O)[C@@H](O)[C@@H]2[C@@H]3C(=O)N([C@@H](C)c4ccccc4)C(=O)[C@@H]3CC[C@H]12` was tested, and the composite z-score was 1.17. For `CC(=O)O[C@H]1C2=C(C(=O)[C@@H]3O[C@@H]31)[C@H]1C(C)O[C@@H]2[C@@]23C(=O)[C@@H]4O[C@@H]4[C@@H](O)C2=CO[C@H](C)[C@@H]13` (stereo partly drawn), the composite z-score was 0.154. `CC(C)(C)N1C(=O)[C@H]2[C@H]3[C@H](O)[C@H](O)CC(=NOCc4ccccc4)[C@@H]3CC[C@H]2C1=O` gave a composite z-score of 0.808. `O=C1[C@H]2[C@H]3[C@H](O)[C@H](O)CC(=NOC[C@@H](O)COCc4ccco4)[C@H]3CC[C@H]2C(=O)N1c1cccc(Oc2ccccc2)c1` was tested, and the composite z-score was -0.438. Compound `CC(C)=CCCC(C)=CCON=C1C[C@@H](O)[C@@H](O)[C@@H]2[C@@H]3C(=O)N(C[C@@H]4CCCO4)C(=O)[C@@H]3CC[C@@H]12` has a composite z-score of 1.13. `Cc1ccc(S(=O)(=O)N[C@@H]2COC(=O)[C@H](C)COC(=O)CC=C[C@H]2C)cc1` gave a composite z-score of -0.0268. In the case of `CCc1cc2c(nc1CC)CCN(CCC(C)=NO[C@@H](C)c1cc(-c3c(C)cc(C)cc3C)no1)C2`, the composite z-score is reported as -0.22. `CC(=O)OC[C@H]1O[C@@H](ON=C(C)CCN2CCc3nc(-c4ccccc4)c(-c4ccccc4)cc3C2)[C@H](OC(C)=O)[C@@H](OC(C)=O)[C@@H]1OC(C)=O` showed a composite z-score of 1.11. Work on `Cc1ccc(S[C@]2(C(=O)NCC(F)(F)F)CC(=O)N(Cc3ccccc3Cl)[C@@H]2c2ccc(CO)cc2I)cc1` yielded a composite z-score of -0.0053. In the case of `CO[C@@H]1COC(=O)CC=C[C@@H](C)COC(=O)[C@H](COCc2ccccc2)NC(=O)CC=C[C@H]1C`, the composite z-score is reported as -1.04. With `O[C@@H](Cc1ccccc1)[C@H]1C2C=CCCC(c3ccccc3)=C2CN1Cc1cccc(Cl)c1` (stereo partly drawn) the composite z-score was 1.14. For `CC(=O)OC[C@H]1O[C@H](CCON=C[C@@H](C)[C@H](OCc2ccccc2)C(C)C)C=C[C@@H]1OC(C)=O`, the composite z-score was 0.193. Work on `CC1(C)OCC(C(O)C2=CCCCC2=O)CO1` (stereo not drawn) yielded a composite z-score of 0.279. Compound `CO[C@@H]1COC(=O)CC=C[C@@H](C)[C@@H]2C=C[C@H](O)[C@@H](COC(=O)[C@H](C)NC(=O)CC=C[C@H]1C)O2` has a composite z-score of -0.794. Work on `CCCCCN1CC=CC23O[C@@H]4C=CCOC(=O)[C@@H]4[C@H]2C(=O)N(CCCCCCO)[C@@H]3C1=O` (stereo partly drawn) yielded a composite z-score of -0.381. For `COCCCNC(=O)[C@@]1(C)c2ccccc2C(=O)N(Cc2ccc(OC(F)(F)F)cc2)[C@H]1c1ccc(CO)cc1`, the composite z-score was -1.52. With `CC(C)[C@@H](OCc1ccccc1)[C@H](C)C=NO[C@H](C)c1cn([C@H](CO)Cc2ccccc2)nn1` the composite z-score was 0.222. For `c1ccc(C2NCCc3c2[nH]c2ccccc32)cc1` (stereo not drawn), the composite z-score was -0.805. In the case of `O=C1NC(=O)C2C1C=CC(C(O)Cc1ccccc1)N2Nc1ccccn1` (stereo not drawn), the composite z-score is reported as 0.45. With `CCOC(=O)[C@H](Cc1ccccc1)NC(=O)CCC1CC(OC(=O)NCCc2ccc(F)cc2)CC2(CCCC(COC(=O)NCC(c3ccccc3)c3ccccc3)O2)O1` (stereo partly drawn) the composite z-score was 0.517. `COCCOC(=O)N1C(=O)[C@@]2(c3cc(C#Cc4ccc(OC)cc4)ccc31)[C@H](C(=O)N1CCN(c3ncccn3)CC1)[C@H]1C(=O)O[C@H](c3ccccc3)[C@H](c3ccccc3)N1[C@@H]2c1ccc(OCCO)cc1` showed a composite z-score of 0.202.
